Experimental data as given in PubChem BioAssay (NCATS).
Results filed as inconclusive are left out. Calls of active or inactive are those of the source. Calls come from the whole dose curve; as a rule, active = well fitted curve in the direction sought with a large enough effect; inconclusive = small, poorly fitted or top-dose-only effect, or another doubt; inactive = no such curve, though single readings can be large; an effect the other way counts as inactive or inconclusive.

Experiments:
[1] = target: Arylsulfatase A (Homo sapiens) (UniProt P15289); assay: qHTS screen for enhancers of Arylsulfatase A (ASA1): LOPAC Validation Assay (AID 720538); settings: ASA enzyme activity, LOPAC qHTS enhancer assay; series mostly up to 57.5 µM
Outline: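 MLD patient fibroblasts (SV40, ASA-I179S), 1536-well; adhere 6 hrs; cpd 48h, 37 degree C, 5% CO2; pNCS 0.5mM final in lysis buffer, 14h RT; stop 1N NaOH final; fluor. Ex525/Em598.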

[2] = qHTS for compounds that reverse cellular toxicity of Amyloid beta (A-beta) peptide in yeast: LOPAC Validation Assay (AID 720559); settings: yeast expressing A-beta; series mostly up to 46.1 µM
Outline: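 Medium dispensed, compounds pinned, A-beta yeast suspension added; plates held at 30 C for 48 hr; absorbance measured at 600 nm to gauge growth; values scaled between DMSO and FeCl3/clioquinol (equimolar) controls.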

[3] = qHTS for Activators of Parkin Expression: LOPAC Validation Assay (FLuc Reporter) (AID 720573); settings: Cell line, PRKN promoter firefly luciferase reporter, vehicle wells = 0, positive control = 100%; series mostly up to 46.1 µM
Outline: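 Cells seeded, 24 h; compounds pinned, 7-pt dose response; 24 h at 37 C/5% CO2; volume reduced; FLuc reagent 10 min RT; luminescence read. Normalization: DMSO = 0, positive control = 100%.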

[4] = target: T1, Hexokinase-4 (Homo sapiens) + Glucokinase regulatory protein (Homo sapiens) (UniProt P35557+Q14397); assay: qHTS assay for inhibitors of recombinant human GCK-GKRP interaction: Diaphorase-coupled assay (AID 743205); settings: G6PDH/diaphorase resorufin fluorescence; series mostly up to 57.5 µM
Outline: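 25 mM Hepes pH 7.6, 5 mM glucose, 0.4 mM ATP, 4 U/ml G6PDH; 10 nM each GST-GCK/FLAG-GKRP. Kinetic fluorescence read, 1/min × 30 min. Normalized: DMSO ± enzyme = max/min.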

[5] = target: T1, Hexokinase-4 (Homo sapiens) + Glucokinase regulatory protein (Homo sapiens); assay: qHTS assay for inhibitors of recombinant human GCK-GKRP interaction: ADP-Glo assay (AID 743206); settings: ADP-Glo luminescence, 60 min, 0% = vehicle-only wells with enzyme present; series mostly up to 76.9 µM
Outline: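 Pin-transferred compounds meet a 15 nM GST-GCK/15 nM FLAG-GKRP/2 uM S6P mix (dispense concentrations). ATP is then added to 0.4 mM final with 5 mM glucose, and the reaction runs 60 min at room temperature. ADP is quantified luminescently.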

[6] = target: T1, Hexokinase-4 (Homo sapiens) + Glucokinase regulatory protein (Homo sapiens); assay: qHTS assay for inhibitors of recombinant human GCK-GKRP interaction: HTRF assay (AID 743207); settings: recombinant GCK-GKRP HTRF binding, 60 min, with sorbitol-6-phosphate; series mostly up to 57.5 µM
Outline: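 5 nM GST-GCK + 5 nM FLAG-GKRP + 2 uM S6P, pH 7.1 buffer (25 mM Hepes, 2 mM MgCl2, 25 mM KCl, 1 mM DTT, Tween/BSA); pin-transferred cpd; anti-FLAG XL665/anti-GST K; 60 min RT; HTRF.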

[7] = qHTS for small molecule inhibitors of Yes1 kinase: Counter Assay (AID 686950); settings: series mostly up to 76.9 µM;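 note: no kinase present so only ADP-Glo detection of a fixed ADP amount is tested; luminescence from ADP-Glo reporting ADP in a fixed ATP and ADP mixture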
Outline: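 No kinase present; 0.08 mM ATP + 0.02 mM ADP in 50 mM Tris pH 7.5, 10 mM MgCl2, 150 mM NaCl, 1 mM DTT; 20 min compound preincubation, 60 min RT, ADP-Glo luminescence, normalized to ATP/ADP (max) and ATP-only (min).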

Measured: outcome

T1 sequence (P35557 whole entry, looked up): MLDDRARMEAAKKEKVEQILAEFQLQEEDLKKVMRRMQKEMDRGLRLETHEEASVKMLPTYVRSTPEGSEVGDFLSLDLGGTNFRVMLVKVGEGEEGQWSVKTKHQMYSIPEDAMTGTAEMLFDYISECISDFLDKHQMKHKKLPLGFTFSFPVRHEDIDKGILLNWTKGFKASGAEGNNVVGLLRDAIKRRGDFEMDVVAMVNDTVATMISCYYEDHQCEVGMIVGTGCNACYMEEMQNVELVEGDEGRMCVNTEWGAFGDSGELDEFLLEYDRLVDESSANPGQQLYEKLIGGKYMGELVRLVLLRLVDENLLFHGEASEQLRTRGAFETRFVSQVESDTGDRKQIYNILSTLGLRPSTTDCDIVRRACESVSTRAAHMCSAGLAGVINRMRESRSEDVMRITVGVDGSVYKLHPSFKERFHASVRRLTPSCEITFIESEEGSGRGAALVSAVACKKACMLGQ
T1 sequence (Q14397 whole entry, looked up): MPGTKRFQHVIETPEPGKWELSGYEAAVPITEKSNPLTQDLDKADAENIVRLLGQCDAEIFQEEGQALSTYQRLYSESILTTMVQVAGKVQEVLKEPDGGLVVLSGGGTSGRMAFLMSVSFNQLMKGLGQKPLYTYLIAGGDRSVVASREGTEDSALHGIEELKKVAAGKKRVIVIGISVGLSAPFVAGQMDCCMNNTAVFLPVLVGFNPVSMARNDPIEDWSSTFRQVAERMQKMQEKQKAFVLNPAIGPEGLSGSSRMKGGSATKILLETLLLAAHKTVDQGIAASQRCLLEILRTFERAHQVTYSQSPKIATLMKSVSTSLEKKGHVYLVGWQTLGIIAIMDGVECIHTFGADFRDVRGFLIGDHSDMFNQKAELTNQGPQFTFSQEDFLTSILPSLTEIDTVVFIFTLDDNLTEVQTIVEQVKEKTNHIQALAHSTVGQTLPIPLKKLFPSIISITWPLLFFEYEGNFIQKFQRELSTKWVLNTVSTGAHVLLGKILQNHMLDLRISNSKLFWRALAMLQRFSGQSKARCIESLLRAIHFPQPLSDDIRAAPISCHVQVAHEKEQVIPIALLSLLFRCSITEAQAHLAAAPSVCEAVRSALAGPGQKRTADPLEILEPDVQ
Arylsulfatase A (Homo sapiens), sequence (P15289 whole entry, looked up): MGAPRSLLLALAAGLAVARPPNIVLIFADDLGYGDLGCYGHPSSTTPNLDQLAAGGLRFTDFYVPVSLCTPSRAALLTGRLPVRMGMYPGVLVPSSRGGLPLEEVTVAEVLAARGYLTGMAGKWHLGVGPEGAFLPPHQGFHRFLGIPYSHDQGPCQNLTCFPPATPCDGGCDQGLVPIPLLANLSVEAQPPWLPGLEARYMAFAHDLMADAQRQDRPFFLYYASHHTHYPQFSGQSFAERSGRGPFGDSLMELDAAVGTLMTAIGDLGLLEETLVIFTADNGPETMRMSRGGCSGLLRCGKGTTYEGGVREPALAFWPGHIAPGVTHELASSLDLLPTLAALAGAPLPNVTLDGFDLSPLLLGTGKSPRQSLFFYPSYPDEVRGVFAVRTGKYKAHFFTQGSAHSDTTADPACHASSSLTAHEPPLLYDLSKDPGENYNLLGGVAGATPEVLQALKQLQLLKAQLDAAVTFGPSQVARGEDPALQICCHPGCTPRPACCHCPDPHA

O=c1n(CCCN2CCN(c3cccc(Cl)c3)CC2)nc2ccccn12
inactive: [1] | [2] | [3] | [4] | [5]

CC(C[N+](C)(C)C)OC(N)=O (stereo unspecified)
inactive: [1] | [2] | [3] | [4] | [5]

Oc1ccc(C2CNCCc3c2cc(O)c(O)c3Cl)cc1 (stereo unspecified)
inactive: [4] | [5] | [6]

NNCCc1ccccc1
inactive: [1] | [2] | [3] | [4] | [5]

CCOC(=O)C1=C[C@]2(CC)CCCN3CCc4c(n1c1ccccc41)[C@@H]32
inactive: [1] | [2] | [3] | [4] | [5]

Nc1ccc(S(=O)(=O)Nc2ccnn2-c2ccccc2)cc1
inactive: [1] | [2] | [3] | [4] | [5]

Cc1ccnc(NS(=O)(=O)c2ccc(NC(=O)Nc3ccc(S(=O)(=O)Nc4nccc(C)n4)cc3)cc2)n1
inactive: [7]

Cc1cnc(NC(=O)C2=C(O)c3ccccc3S(=O)(=O)N2C)s1
inactive: [1] | [2] | [3] | [4] | [5] | [6]

CC(=O)NC(C)c1ccc(Oc2ccc(OC(C)C)cc2)cc1 (stereo unspecified)
inactive: [7]
